For part of these data: Measured potencies and affinities stand elsewhere. The source made the active and inactive calls. Starred links: 1 amine or outer side, 2 acyl side, 3 side chain; linkers in the order of their positions; H or OH if unused. Positions of bridges follow the written chain, without caps; N, C: chain ends. Non-standard residues stand in square brackets, D forms with d. Residues, ends and D or L forms follow the SMILES beside them. ξ: configuration not given here. *: point of attachment. ΔAla(3-NHCONH2) = NC(=O)NC=C(N)C(=O)O; X1 = NC1=NCCC(C(N[*:1])C(=O)[*:2])N1; ξβ3hOrn = NCCCC(N)CC(=O)*; Dap = NC[CH](N)C(=O)O
Key:
[1] = Ebola virus entry assay, green fluorescence channel
[2] = Ebola virus entry assay, ratio channel readout
[3] = Ebola virus entry assay, green channel fluorescence
[4] = Ebola virus entry assay, blue channel fluorescence
[5] = Ebola virus entry assay, reporter ratio channel; AC50: Channel type: primary unless noted; outcome: Channel type: primary unless noted
[6] = Ebola virus entry assay, blue channel (ratio component)
[7] = Ebola virus entry reporter assay, green channel fluorescence
[8] = Ebola virus entry cell assay, ratio channel
[9] = Ebola virus entry assay, blue channel fluorescence; remark: listed apart in the source
[10] = Ebola virus entry assay, ratio channel

Measured: AC50

COc1cc(Cc2cnc(N)nc2N)cc(OC)c1OC
not listed: [9] | [10]
inactive: all other assays above

CN(C)CCc1c[nH]c2ccc(C[C@H]3COC(=O)N3)cc12
not listed: [7] | [9] | [10]
inactive: all other assays above

O=C(O)P(=O)(O)O
not listed: [9] | [10]
inactive: all other assays above

CC(S)C(=O)NCC(=O)O (centres undefined)
inactive: [1] | [2] | [4] | [5] | [6] | [8]

CCOC(=O)c1ncn2c1CN(C)C(=O)c1cc(F)ccc1-2
not listed: [2]
inactive: all other assays above

CCCCS(=O)(=O)N[C@@H](Cc1ccc(OCCCCC2CCNCC2)cc1)C(=O)O
not listed: [9] | [10]
inactive: all other assays above

Cc1cccc(Nc2ccncc2S(=O)(=O)NC(=O)NC(C)C)c1
not listed: [7] | [9] | [10]
inactive: all other assays above

CCCC(CCC)C(=O)O
not listed: [4] | [9] | [10]
inactive: all other assays above

CCCCc1oc2ccccc2c1C(=O)c1cc(I)c(OCCN(CC)CC)c(I)c1
active: [9] 3.55 µM | [10] 2.82 µM | [5] 2.82 µM
inactive: [1]

O=C(O)CCCc1ccccc1
not listed: [9] | [10]
inactive: all other assays above

CCCNC(=O)NS(=O)(=O)c1ccc(Cl)cc1
not listed: [9] | [10]
inactive: all other assays above

CC(C)(C)C(=O)OCOP(=O)(COCCn1cnc2c(N)ncnc21)OCOC(=O)C(C)(C)C
not listed: [9] | [10]
inactive: all other assays above

C[C@H]1[C@H](NC(=O)/C(=N/OC(C)(C)C(=O)O)c2csc(N)n2)C(=O)N1S(=O)(=O)O (stereo in doubt)
not listed: [2] | [9]
inactive: all other assays above

CC(C)CC(N(C)C)C1(c2ccc(Cl)cc2)CCC1 (centres undefined)
not listed: [7] | [9] | [10]
inactive: all other assays above

COc1ccccc1OCC(O)COC(N)=O (centres undefined)
not listed: [7] | [9] | [10]
inactive: all other assays above

NCCCC(N)CC(=O)NCC1NC(=O)C(CO)NC(=O)C(N)CNC(=O)C(C2CCN=C(N)N2)NC(=O)C(=CNC(N)=O)NC1=O (stereo not drawn) (H-[Dap]S[Dap](ξβ3hOrn)[ΔAla(3-NHCONH2)][X1]; lactam 1-C; configuration not given here)
not listed: [9] | [10]
inactive: all other assays above

CN(CCOc1ccc(CC2SC(=O)NC2=O)cc1)c1ccccn1 (centres undefined)
not listed: [7] | [9] | [10]
inactive: all other assays above

CCCN(CCC)CCc1cccc2c1CC(=O)N2
not listed: [7] | [9] | [10]
inactive: all other assays above

NC(=O)OCC(COC(N)=O)c1ccccc1
not listed: [4] | [9] | [10]
inactive: all other assays above

C[C@]12CC[C@H]3[C@@H](CCC4=CC(=O)CC[C@@H]43)[C@@H]1CC[C@@H]2OC(=O)CCc1ccccc1
not listed: [4] | [9] | [10]
inactive: all other assays above

C[C@@H](O)[C@H]1C(=O)N2C(C(=O)O)=C(S[C@@H]3CN[C@H](C(=O)N(C)C)C3)[C@H](C)[C@H]12
not listed: [9] | [10]
inactive: all other assays above

N=c1nc(N2CCCCC2)cc(N)n1O
not listed: [9] | [10]
inactive: all other assays above

O=C(O)C1(C(=O)O)CCC1.[NH2-].[NH2-].[Pt+2]
inactive: [1] | [2] | [3] | [4] | [5] | [8]

Cn1cc[nH]c1=S
not listed: [2]
inactive: all other assays above

CCC[C@H](N[C@@H](C)C(=O)N1[C@H](C(=O)O)C[C@@H]2CCCC[C@@H]21)C(=O)OCC
not listed: [2] | [7]
inactive: all other assays above

Cc1cn[nH]c1
not listed: [3] | [9] | [10]
inactive: all other assays above

Cc1ccccc1C(=O)Nc1ccc(C(=O)N2CCCC(O)c3cc(Cl)ccc32)c(C)c1 (centres undefined)
inactive: [2] | [7] | [8]
active: [9] 25.1 µM | [10] 25.1 µM | [5] 25.1 µM

COc1ccc(Cc2nccc3cc(OC)c(OC)cc23)cc1OC
inactive: [9] | [10] | [3] | [5] | [6]

C[C@@H]1O[C@@H](O[C@H]2C[C@@H](O)[C@]3(CO)[C@H]4[C@H](O)C[C@]5(C)[C@@H](C6=CC(=O)OC6)CC[C@]5(O)[C@@H]4CC[C@]3(O)C2)[C@H](O)[C@H](O)[C@H]1O
active: [9] 8.91 µM | [10] 0.708 µM | [5] 0.708 µM
inactive: [3]

C[C@@H]1CC(=O)NN=C1c1ccc(NN=C(C#N)C#N)cc1
inactive: [9] | [10] | [3] | [5] | [6]

CC(=O)[C@H]1CC[C@H]2[C@@H]3CC[C@H]4C[C@H](O)CC[C@]4(C)[C@H]3C(=O)C[C@]12C
inactive: [9] | [10] | [3] | [5] | [6]

Cc1cccc(C)c1NC(=O)CN1CCCC1=O
inactive: [9] | [10] | [3] | [5]

Cc1[nH]cnc1CN1CCc2c(c3ccccc3n2C)C1=O
not listed: [1]
inactive: all other assays above

NCCc1cc(O)c(O)cc1O
inactive: [10] | [3]
active: [9] 25.1 µM | [5] 39.8 µM

O=[N+]([O-])c1ccc(O)c2ncccc12
active: [9] 31.6 µM | [10] 28.2 µM | [5] 28.2 µM
inactive: [3]

COc1ccccc1N1CCNCC1
inactive: [9] | [10] | [3] | [5]

CC(C)NCC(O)c1ccccc1Cl (centres undefined)
inactive: [9] | [10] | [3] | [5] | [6]

CC[C@@H](CO)NC(=O)[C@@H]1C=C2c3cccc4c3c(cn4C)C[C@H]2N(C)C1
inactive: [2] | [10] | [3] | [4] | [5] | [8]

c1ccc(C2CC2)c(OCC2=NCCN2)c1
inactive: [10] | [3]
active: [9] 39.8 µM | [5] 39.8 µM

Clc1cccc(N2CCNCC2)c1
inactive: [9] | [10] | [3] | [5] | [6]

Cc1ccc(S(=O)(=O)N[C@@H](CCCCN)C(=O)CCl)cc1
inactive: [10] | [3]
active: [9] 14.1 µM | [5] 28.2 µM

CC1=NS(=O)(=O)c2cc(Cl)ccc2N1
not listed: [2] | [9]
inactive: all other assays above

COc1ccc(OC)c(C(O)CNC(=O)CN)c1 (centres undefined)
not listed: [1] | [7] | [10]
inactive: all other assays above

Oc1ccccc1-c1ccccc1
inactive: [9] | [10] | [3] | [5]

CC(C)Oc1ccc2c(=O)c(-c3ccccc3)coc2c1
inactive: [9] | [10] | [3] | [5] | [6]

O=c1[nH]cc(F)c(=O)[nH]1
not listed: [2] | [7] | [9]
inactive: all other assays above

Clc1ccc(CCC(Cn2ccnc2)Sc2c(Cl)cccc2Cl)cc1 (centres undefined)
active: [9] 25.1 µM | [10] 22.4 µM | [5] 22.4 µM
inactive: [3]

CC(C)NCC(O)COc1cccc2[nH]ccc12 (centres undefined)
active: [9] 39.8 µM | [5] 39.8 µM
inactive: [2] | [10] | [3] | [4] | [8]

COc1ccccc1OCCNCC(O)COc1cccc2[nH]c3ccccc3c12 (centres undefined)
inactive: [2]
active: [10] 2.24 µM | [5] 2.24 µM | [8] 10 µM

O=C1C(=O)c2ccccc2C(O)=C1C1CCC(c2ccc(Cl)cc2)CC1 (centres undefined)
inactive: [1] | [3] | [4] | [5] | [6] | [8]

Cn1cc(C2=C(c3cn(C4CCN(Cc5ccccn5)CC4)c4ccccc34)C(=O)NC2=O)c2ccccc21
inactive: [9] | [10] | [3] | [5]

CCOP(=S)(OCC)Oc1cc(C)nc(C(C)C)n1
inactive: [9] | [10] | [3] | [5] | [6]

CCN1/C(=C/C=C/c2sc3ccccc3[n+]2CC)Sc2ccccc21
inactive: [9] | [10] | [3] | [5]

Cc1ccc2c(n1)Oc1ccc(C(C)C(=O)OCC(=O)N(C)C)cc1C2 (centres undefined)
inactive: [9] | [10] | [3] | [5]

CC(C)=CCOc1c2occc2cc2ccc(=O)oc12
active: [9] 25.1 µM | [5] 25.1 µM
inactive: [10] | [3]

CCOC(=O)[C@H](CCc1ccccc1)N[C@@H](C)C(=O)N1[C@H](C(=O)O)C[C@@H]2CCC[C@@H]21
not listed: [1] | [9]
inactive: all other assays above

NC(=O)c1cn(Cc2c(F)cccc2F)nn1
not listed: [1] | [10]
inactive: all other assays above

Oc1cccc2cccnc12
inactive: [9] | [10] | [3] | [5]

c1ccc2c(c1)OCC(C1=NCCN1)O2 (centres undefined)
active: [5] 35.5 µM
inactive: [9] | [10] | [3] | [6]

CNCCC(Oc1ccc(C(F)(F)F)cc1)c1ccccc1 (centres undefined)
active: [9] 8.91 µM | [10] 3.55 µM | [5] 3.55 µM | [8] 12.6 µM
inactive: [2]

Reference: PubChem BioAssay (NCATS)
